Shown are actives, neighbours in structure and some others; about 1.3% of the full set was active somewhere.
AmpC no deterg: blocks E. coli AmpC beta-lactamase in detergent-free assay | P00811 | AmpC nitrocefin hydrolysis, absorbance 480 nm, 0.0001% Triton | Potency, µM (titrated, usually from 57.1 µM), inactives show at the highest dose activity change, negative = inhibition, actives largely listed as inhibitors | hit rate 0.52% among 330,000;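 note: plate controls were no compound for no effect and no enzyme for full effect; nearly all actives have a fitted effect of over 20% in size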
Target sequence (P00811 whole entry, looked up): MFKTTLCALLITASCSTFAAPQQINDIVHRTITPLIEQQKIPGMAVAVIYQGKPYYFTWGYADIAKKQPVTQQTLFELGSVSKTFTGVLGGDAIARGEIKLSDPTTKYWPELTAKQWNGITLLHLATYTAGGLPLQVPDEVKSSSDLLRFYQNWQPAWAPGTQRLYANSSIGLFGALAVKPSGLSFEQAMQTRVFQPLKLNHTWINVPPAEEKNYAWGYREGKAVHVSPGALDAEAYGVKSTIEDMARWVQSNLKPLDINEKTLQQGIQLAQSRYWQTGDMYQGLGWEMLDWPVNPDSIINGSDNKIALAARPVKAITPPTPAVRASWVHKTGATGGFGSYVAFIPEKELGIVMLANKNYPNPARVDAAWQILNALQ
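20 mM phosphate pH 7.0 + 0.01% (detergent screen) or 0.0001% Triton X-100; 5.3 nM AmpC reagent; cpd preinc 15 min RT; nitrocefin (800 uM stock) to start; A480 q20 s × 4 min; Activity was normalised to no-enzyme and no-compound control wells.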
AmpC detergent: blocks E. coli AmpC beta-lactamase in detergent assay. P00811. AmpC hydrolysis of nitrocefin, absorbance 480 nm, 0.01% Triton. Potency, µM (titrated, usually from 114 µM), inactives show top-dose activity change, negative = inhibition, most hits filed as inhibitors. hit rate 0.041% among 370,000. AID 485294;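 note: 0% = no-compound wells and -100% = no-enzyme wells; nearly all actives have a fitted effect of over 25% in size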
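20 mM phosphate pH 7.0 + 0.01% (detergent screen) or 0.0001% Triton X-100; 5.3 nM AmpC reagent; cpd preinc 15 min RT; nitrocefin (800 uM stock) to start; A480 q20 s × 4 min; Activity was normalised to no-enzyme and no-compound control wells.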
VACV Venus inh: vaccinia inhibition (Venus reporter); Vaccinia virus Venus reporter expression, fluorescence; Potency, µM (top dose mostly 36.5 µM), inactives show at the top dose activity change, negative = inhibition, most hits filed as inhibitors; hit rate 0.46% among 330,000; AID 720580; calls by dose curve; tested in A549 cells; note: % is set by controls: 0 for no effect and ±100 for the full control effect; nearly all actives have a fitted effect of over 30% in size
Vaccinia mCherry: vaccinia inhibition (mCherry reporter); Vaccinia virus mCherry reporter infection, fluorescence; Potency, µM (top dose mostly 36.5 µM), for inactives: top-dose activity change, negative = inhibition, usual class: inhibitors; hit rate 0.63% among 310,000; calls by dose curve; tested in A549 cells; note: % is set by controls: 0 for no effect and ±100 for the full control effect; nearly all actives have a fitted effect of over 35% in size
SARS PLpro yeast: blocks SARS-CoV papain-like protease in a yeast assay; S. cerevisiae expressing SARS-CoV PLpro, growth rescue; Potency, µM (titrated, usually from 32.9 µM), for inactives: top-dose activity, positive = growth rescue, hits mostly activators; hit rate 0.19% among 330,000; AID 485353; calls by dose curve; note: 0% is about no effect; nearly all actives have a fitted effect of over 55% in size
The depositor's hits bear a star. Unless noted, calls come from the whole dose curve; as a rule, active = well fitted curve in the direction sought with a large enough effect; inconclusive = small, poorly fitted or top-dose-only effect, or another doubt; inactive = no such curve, though single readings can be large; an effect the other way counts as inactive or inconclusive. Potency is the fitted concentration of half-maximal effect.

For O=C(COC(=O)c1ccc(O)cc1)Nc1cccc(S(=O)(=O)N2CCCCC2)c1 the results were AmpC no deterg 8.91µM*, AmpC detergent 1.7%, VACV Venus inh -12.8%, Vaccinia mCherry inactive and SARS PLpro yeast 0.8%.
Screening COc1ccc(-c2coc3cc(O)cc(O)c3c2=O)cc1 returned AmpC no deterg -17.8%, AmpC detergent -7.2%, VACV Venus inh -6.0%, Vaccinia mCherry -12.8% and SARS PLpro yeast -42.3%.
O=C(Nc1ccc([N+](=O)[O-])cc1Cl)c1cc(Cl)cc(Cl)c1O was read as VACV Venus inh inconclusive and Vaccinia mCherry 8.91µM*.
`O=C(N/N=C/c1ccc(O)cc1O)c1ccncc1` gave AmpC no deterg -0.5%, AmpC detergent 3.1% and SARS PLpro yeast 7.0%.
Screening COc1ccc2c(CNC3CCCCCC3)c(C(=O)O)n(Cc3ccccc3F)c2c1 returned AmpC detergent 18.4%, VACV Venus inh -13.7% and Vaccinia mCherry inactive.
For CCc1ccc(NC(=O)CSC2=Nc3ccccc3C3=NC(CC(=O)NCc4ccccc4)C(=O)N23)cc1 (configuration not stated) the results were AmpC detergent -8.4%, VACV Venus inh -13.8% and Vaccinia mCherry -26.2%.
CC(C)C#Cc1ccc2c(c1)O[C@@H](CN(C)S(=O)(=O)c1cn(C)cn1)[C@@H](C)CN([C@H](C)CO)S2(=O)=O was read as VACV Venus inh -16.7% and Vaccinia mCherry inactive.
Screening COc1cc(=O)n2c(c1C(=O)N(C)Cc1nonc1C)CCN(C(=O)c1ccc(C)c(C)c1)CC2 returned VACV Venus inh 1.8% and Vaccinia mCherry -8.9%.
Screening COc1ccccc1NC(=O)Nc1ccc2c(c1)CCC2 returned AmpC no deterg 10µM*, AmpC detergent -1.9% and SARS PLpro yeast 18.0%.
For Brc1ccc(NCc2cccc3ccccc23)nc1 the results were AmpC no deterg -25.3%, AmpC detergent -9.4% and SARS PLpro yeast 7.1%.
Cc1cc(N2CCN(C)CC2)n2nc(-c3ccc(Cl)cc3)nc2n1 was read as AmpC no deterg -2.4%, AmpC detergent inconclusive, VACV Venus inh inconclusive, Vaccinia mCherry 7.94µM* and SARS PLpro yeast -0.6%.
`CCCCC(=O)NC(c1cccc([N+](=O)[O-])c1)c1c(OC(C)=O)ccc2ccccc12` (configuration not stated) gave AmpC no deterg 20.3%, AmpC detergent -2.4%, VACV Venus inh inconclusive, Vaccinia mCherry 28.2µM* and SARS PLpro yeast -8.6%.
Screening Clc1ncnc2c1oc1ccccc12 returned AmpC no deterg 0.282µM*, AmpC detergent 0.6% and SARS PLpro yeast -2.3%.
For CN(C(=O)Cn1cc(S(=O)(=O)N2CCN(c3ccccc3F)CC2)c2ccccc2c1=O)c1ccc(Cl)cc1 the results were AmpC detergent 14.9%, VACV Venus inh -3.6% and Vaccinia mCherry -12.9%.
`CC(C)(C)OC(=O)COc1cc(OCC(=O)OC(C)(C)C)c2c(=O)cc(-c3ccccc3)oc2c1` gave AmpC no deterg 172.2%, AmpC detergent 9.3%, VACV Venus inh 11.2µM*, Vaccinia mCherry inconclusive and SARS PLpro yeast -1.2%.
For CCCC(C)C(=O)Nc1ncc(S(=O)(=O)c2ccc([N+](=O)[O-])cc2)s1 (configuration not stated) the results were AmpC no deterg -39.0%, AmpC detergent -5.1%, VACV Venus inh inconclusive, Vaccinia mCherry 2.51µM* and SARS PLpro yeast inconclusive.
For CC1(C)C=Cc2c(c3c(c4c(=O)c(-c5ccc(O)cc5)coc24)OC(C)(C)CC3)O1 the results were AmpC no deterg -38.1%, AmpC detergent inconclusive, VACV Venus inh -25.1%, Vaccinia mCherry -29.3% and SARS PLpro yeast -6.4%.
Screening COCC(=O)Nc1cc(C(=O)NC2CCCc3ccccc32)c2c(c1)nc(-c1ccncc1)n2C (configuration not stated) returned VACV Venus inh -8.1% and Vaccinia mCherry -14.1%.
Screening O=C(NC[C@@H]1CCCN2CCCC[C@H]12)c1cnn(-c2nccc(-c3cc4ccccc4o3)n2)c1C1CC1 returned VACV Venus inh -11.8% and Vaccinia mCherry -22.2%.

Screening data (PubChem)
